Shown is part of a subset that was picked to be rich in hits.
ASM inhibitor – blocks human secretory acid sphingomyelinase; placental ASM, HMU-PC fluorogenic substrate, 60 min; Potency, µM (titrated, usually from 57.5 µM), actives largely listed as inhibitors; 340,000 tested, 0.006% active; P17405; AID 504937
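HMU-PC0 cleavage (9 uM final) by human placental ASM, 60 min at 37 °C following 10 min compound exposure at RT; stopped at pH 10, fluorescence Ex 386/Em 447 nm.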
Mito fusion yeast – blocks mitochondrial division or promotes mitochondrial fusion | 320,000 tested, 0.23% active | S. cerevisiae fusion-defective mutant growth rescue, CellTiterGlo 48 h | Potency, µM (doses to about 46.1 µM), actives largely listed as activators | AID 485298; note: nearly all actives have a fitted effect of over 45% in size
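Growth-rescue viability read-out: after 48 h at the non-permissive 37C in glycerol/ethanol YPEG, yeast mitochondrial fusion mutants are measured by CellTiterGlo luminescence; compounds (23 nl pinned per well) restoring growth score as division inhibitors or fusion activators.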
RGS4 inhibitor – human RGS4 inhibition | P49798 | Transcreener GDP fluorescence polarization, RGS4-accelerated GTP hydrolysis | Potency, µM (titrated, usually from 114 µM), hits mostly inhibitors | 390,000 tested, 0.039% active; note: nearly all actives have a fitted effect of over 75% in size
Target sequence (P49798 whole entry, looked up): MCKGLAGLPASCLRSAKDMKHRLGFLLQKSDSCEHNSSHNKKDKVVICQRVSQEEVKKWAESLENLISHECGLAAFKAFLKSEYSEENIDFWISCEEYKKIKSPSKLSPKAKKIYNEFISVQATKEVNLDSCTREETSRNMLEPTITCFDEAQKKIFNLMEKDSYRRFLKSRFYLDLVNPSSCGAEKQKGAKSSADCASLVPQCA
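MLSMR compounds (23 nl, pin-transferred) preincubated 10 min at room temperature with a 500nM (2x) first reagent, then RGS4 at 900nM (2x) plus Transcreener GDP mix added; fluorescence polarization (620/688 nm) read before and after 90 min at 30 °C.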
IDH1 R132H inh – inhibitors of human mutant IDH1 R132H; IDH1-R132H enzyme, NADPH consumption, diaphorase/resazurin fluorescence; 390,000 tested, 0.093% active; O75874; Potency, µM (top dose mostly 76.6 µM), hits mostly inhibitors; note: nearly all actives have a fitted effect of over 65% in size
Target sequence (O75874 whole entry R132H, stated change not applied): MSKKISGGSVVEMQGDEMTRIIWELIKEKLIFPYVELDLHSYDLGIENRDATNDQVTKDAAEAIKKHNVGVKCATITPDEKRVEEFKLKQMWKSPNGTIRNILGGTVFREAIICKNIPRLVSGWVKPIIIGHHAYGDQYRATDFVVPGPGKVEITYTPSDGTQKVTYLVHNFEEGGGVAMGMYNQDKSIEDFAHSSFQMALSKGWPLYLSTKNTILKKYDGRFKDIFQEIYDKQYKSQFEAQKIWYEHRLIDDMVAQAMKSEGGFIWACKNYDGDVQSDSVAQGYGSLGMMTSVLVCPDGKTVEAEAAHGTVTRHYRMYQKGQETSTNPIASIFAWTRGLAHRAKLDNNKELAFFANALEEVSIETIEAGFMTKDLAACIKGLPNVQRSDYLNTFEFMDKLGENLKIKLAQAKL
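IDH1-R132H (0.5 ug/mL) preincubated 30 min with compound, then NADPH (0.016 mM) and alpha-KG (2 mM) added; 80 min at RT, pH 7.5. Remaining NADPH coupled via diaphorase/resazurin to fluorescence (540/590 nm); concentration-response curves normalized to no-enzyme control.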
LDHA inh – LDHA (human) enzyme inhibition | P00338 | purified LDHA, NADH/diaphorase-resazurin fluorescence; active compounds read low | activity change, % (values are at about 110 or 230 µM) | 480,000 tested, 0.15% active | AID 1347041; in the data active = activity change below about -30%; inconclusive = mostly about -25% to -30%
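LDH5 2 nM; NADH 0.06 mM, pyruvate 0.2 mM; 200 mM Tris pH 7.4, EDTA, Tween-20; 5 min RT. Detection: diaphorase 0.133 mg/mL + resazurin 37 µM, fluorescence ex540/em590 at 0 and 20 min; normalized to enzyme-free and DMSO wells.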
ClpP mod – qHTS Assay for Activators of ClpP; purified B. subtilis ClpP, FRET peptide cleavage, 20 min; Potency, µM (titrated, usually from 57.5 µM); 340,000 tested, 1.9% active; AID 651965, 2013; active = well fitted falling curve with a large enough effect; inconclusive = small, poorly fitted or top-dose-only effect; inactive = no such curve, though single readings can be large or run the other way; note: the source files actives as falling curves though it sought activators and does not explain the sign; nearly all actives have a fitted effect of over 65% in size
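FRET quenching reversal measured ClpP activation: 10 microg/mL B. subtilis ClpP at pH 8 with the FRET-FV decapeptide, read at 430 nm after 320 nm excitation. The 20-min minus 0-min signal was scaled between DMSO/no-enzyme wells and ADEP (5.8 microM final).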
Large screens that a line does not name were inactive; ! = not active in a repeat. Unless noted, calls come from the whole dose curve; as a rule, active = well fitted curve in the direction sought with a large enough effect; inconclusive = small, poorly fitted or top-dose-only effect, or another doubt; inactive = no such curve, though single readings can be large; an effect the other way counts as inactive or inconclusive.

CC(=O)Nc1ccc(S(=O)(=O)Nc2ccccc2C(=O)NCc2cccnc2)cc1	Mito fusion yeast 10µM (no result: ClpP mod)
O=C(/C=C/c1ccc2ccccc2c1)c1ccccc1F	none (no result: ASM inhibitor, Mito fusion yeast, RGS4 inhibitor, IDH1 R132H inh, ClpP mod)
Cc1nc(SCC(=O)NC(c2ccc3c(c2)OCCCO3)C(C)C)c(C#N)c(C)c1C (stereo not drawn)	none (no result: ASM inhibitor, Mito fusion yeast, RGS4 inhibitor, IDH1 R132H inh, ClpP mod)
Cc1ccccc1Cc1c(C)nc2c(C(=O)NCc3ccco3)cnn2c1C	ClpP mod 32µM
CCc1ccc2c(Cl)c(C(=O)N/N=C/c3c[nH]c4ccccc34)sc2c1	ClpP mod 25µM
CCC(=O)N1N=C(c2ccccc2)CC1c1ccccc1 (stereo not drawn)	none
CC(C)n1nnnc1SCC(=O)N(Cc1cccs1)c1ccc2c(c1)OCCO2	none (no result: ASM inhibitor, Mito fusion yeast, RGS4 inhibitor, IDH1 R132H inh, ClpP mod)
N#C/C(=N\Nc1c(Cl)cccc1Cl)C(=O)NN	ClpP mod 15.8µM
Cc1cc(C)nc(S/C=C/C(=O)c2ccccc2F)n1	RGS4 inhibitor inconclusive, ClpP mod 35.5µM
CCOC(=O)c1sc(Nc2nc3c(OC)cccc3s2)cc1C	ClpP mod 25.1µM
Cc1[nH]n2c(=O)c3c(nc2c1-c1ccc(F)cc1)CCCC3	none (no result: ClpP mod)
CC(C)OCC(O)Cn1c(NCCc2ccccc2)nc2c1c(=O)[nH]c(=O)n2C (stereo not drawn)	none (no result: ASM inhibitor, Mito fusion yeast, RGS4 inhibitor, IDH1 R132H inh, ClpP mod)
COc1ccc(Cn2c(N)c(S(=O)(=O)c3cccs3)c3nc4ccccc4nc32)cc1	ClpP mod 8.9µM
O=C(O)c1ccc2oc3ccccc3c2c1	none (no result: ASM inhibitor, Mito fusion yeast, RGS4 inhibitor, IDH1 R132H inh, ClpP mod)
O/N=C/c1ccc(OCc2ccccc2)c(Cl)c1	Mito fusion yeast 22µM
COCC(=O)Nc1sc2c(c1C(=O)OC)CCCC2	none
Clc1ccc2oc(-c3ccccn3)nc2c1	ClpP mod 16µM
COc1ccc(OC)c(-c2cc(C(=O)Nc3c(C)nn(Cc4ccccc4Cl)c3C)no2)c1	ClpP mod 35µM
COc1cccc(CCNC(=O)c2ccc(Cn3c(SCc4ccccc4)nc4cccnc43)cc2)c1	ClpP mod 25µM (no result: ASM inhibitor, Mito fusion yeast)
CC(C(=O)Nc1ccc(F)cc1)N1CCN(C(=O)c2cccs2)CC1 (stereo not drawn)	none (no result: ASM inhibitor, Mito fusion yeast, RGS4 inhibitor, IDH1 R132H inh, ClpP mod)
COC(=O)COc1cc(C)cc2oc(=O)c(CC(=O)OC)c(C)c12	ClpP mod 14µM
Cc1csc(NC(=O)CCc2c(C)nc3cc(-c4ccc(Cl)cc4)nn3c2C)n1	ClpP mod inconclusive
O=C(Nc1ccccc1C(=O)O)/C(=C/c1ccc(Cl)cc1Cl)NC(=O)c1ccco1	ClpP mod 35.5µM
CC(=O)Nc1ccc(CNC2CCCCC2C(F)(F)F)cc1 (stereo not drawn)	none (no result: ASM inhibitor, Mito fusion yeast, RGS4 inhibitor, IDH1 R132H inh, ClpP mod)
Cc1cc(C)c(NC(=S)NCC(C)N2CCCCC2C)c(Cl)c1 (stereo not drawn)	none (no result: ASM inhibitor, Mito fusion yeast, RGS4 inhibitor, IDH1 R132H inh, ClpP mod)
O=C(Oc1cc(-c2ccccc2)no1)c1ccc(Cl)cc1	ClpP mod 40µM
Cc1ccc(Cl)cc1NC(=O)N1CCN(C(=O)c2nonc2N)CC1	none (no result: ASM inhibitor, Mito fusion yeast, RGS4 inhibitor, IDH1 R132H inh, ClpP mod)
Cc1ccc(OCC(=O)Nc2cccc(S(=O)(=O)N3CCCC3)c2)cc1C	none (no result: ASM inhibitor, Mito fusion yeast, RGS4 inhibitor)
O=C(CSc1nc2c([nH]c3ccccc32)c(=O)n1-c1ccccc1)N1CCc2ccccc21	ClpP mod 28µM (no result: ASM inhibitor, Mito fusion yeast)
Cc1cccc(NC(=O)/C(C#N)=C2\CCCC2C)c1 (stereo not drawn)	none (no result: ASM inhibitor, Mito fusion yeast, RGS4 inhibitor, IDH1 R132H inh, ClpP mod)
COc1ccc(-c2ccnc3nc(N4CCN(c5ccccc5)CC4)nn23)cc1	Mito fusion yeast 13µM
COc1cc2c(cc1OC)CN(C(=O)CSC1=NCCS1)CC2	none (no result: ASM inhibitor, Mito fusion yeast, RGS4 inhibitor)
CCCCc1cc(=O)oc2cc(OCC(=O)NCc3ccc(S(N)(=O)=O)cc3)ccc12	none (no result: ASM inhibitor, Mito fusion yeast, RGS4 inhibitor, IDH1 R132H inh, ClpP mod)
COc1cccc(/C=N/n2c(N)c(S(=O)(=O)c3cccs3)c3nc4ccccc4nc32)c1OC	ClpP mod 2.8µM
c1cncc(-c2nc3ccccc3o2)c1	none
CCc1ccc(OCC(=O)NC(=S)Nc2ccc(Br)c(C)n2)cc1	none
